From PubChem BioAssay AID925 (National Center for Advancing Translational Sciences (NCATS), 2007)
Values joined by “and” are separate entries in the source; they are usually repeats but may differ in a detail not shown here. Equal entries are not always repeated. About 40 (0.06%) of roughly 65,000 compounds were called active. The call rests on the fitted dose curve; in most records, active means well fitted activation curve with a large enough effect; inconclusive means small, poorly fitted or top-dose-only effect; inactive means flat fitted curve, though single readings scatter. The sample as a whole holds a higher share of actives than the screen did.

experiment: qHTS Assay for Modulators of Hemoglobin Beta Chain Splicing; conditions: HBB splicing reporter cell assay, EGFP reporter with mutant IVS2-654 intron; Potency: activation; series mostly up to 46.1 µM; activation: at the top concentration; on activation: 0% is about no effect
From the text: NIH Chemical Genomics Center [NCGC]
NIH Molecular Libraries Screening Centers Network [MLSCN]
PI Name: Dr. Ryszard Kole
Modulation of Alternative Splicing as Therapy
Abnormal splicing is associated with a number of diseases, including cancer and genetic diseases such as cystic fibrosis, muscular dystrophy and beta-thalassemia. Alteration of disease associated splicing patterns provides a promising target for treatment. […] Mutations in the second intron of the beta-globin gene at positions are clinically relevant and cause mis-splicing which results in an out of frame gene product.
EGFP-654 and 705 HeLa Cells as screen system.
HeLa cell lines were stably transfected with a construct in which the EGFP (enhanced green fluorescent protein) cDNA was interrupted by the second intron of the beta-globin gene (IVS2-654). The ISV2 intron contains mutations which cause mis-splicing of EGFP and premature termination of EGFP which results in a nonfluorescent protein product. […] Expression of the transgene was driven by the CMV promoter. We concluded that a low molecular weight compound, which restored correct splicing of intron 2 would also generate functional EGFP protein, resulting in a fluorescent signal. Thus, the HeLa cells that express the EGFP-654 construct can be used for high throughput screening of a chemical library.
NCGC Assay Protocol Summary:
High Throughput Screening. Freshly thawed HeLa EGFP-654 cells were seeded in 5 ul of optimem media (Invitrogen) containing 2 % fetal calf serum (Hyclone) and 1x penicillin/streptomycin (Invitrogen) at a concentration of 500 cells per well in 1536-well plates. Cells were incubated overnight at 37C in 5% CO2. The next day, cells were treated with DMSO, 500 nM antisense ISV2 654 PNA control oligo, or library compound and allowed to grow at 37C in 5% CO2 for 2 days. The PNA oligo blocked the mutation site in the intron and allowed proper (wild type) splicing to occur, resulting in full length EGFP expression and also allowed for optimization of the assay parameters. Plates were read in the Acumen Explorer (TTP Labtech) using 488 nm laser excitation and 500-520 nm emission PMT filter in a 1 x […] capture mode. Fluorescnet Fluorescent objects ranging in size from […] were measured and the total peak GFP intensity for each well was used for data analysis.
Keywords: Thalassemia, beta-thalassemia, beta-globin, EGFP, ISV2 654, ISV2 705, SSO, PNA, antisense, splicing, MLSMR, MLSCN, NIH Roadmap, qHTS, NCGC
Potency means the concentration at half of the fitted maximal effect.

activation, inactive:
C/C=C1\C(=O)C[C@@H]2[C@@H]3CCC4=CC(=O)CC[C@@]4(C)[C@H]3CC[C@@]12C 0.755%, CCCNC(=O)OC[C@@H]1O[C@H](c2ccccc2)C=C[C@@H]1Oc1ccc(OC)cc1 -1.16% [at 9.22 µM, normalised to 500 nM splice-correcting PNA], CCCC[C@@H]1C[C@H]1C(NC(=O)c1ccc(-c2ccccc2)cc1)c1ccc(-c2ccccc2)cc1 (some centres not stated) 1.8%, COc1ccc(CNc2ncnc3ccc(-c4cccnc4)cc23)c(OC)c1 -0.216%, Cc1cc(C(=O)O)ccc1[N+](=O)[O-] 0.443%, C[C@@H]1O[C@@H](O[C@@H]2[C@@H](O)[C@H](OCCc3ccc(O)c(O)c3)O[C@H](CO[C@@H]3O[C@H](CO)[C@@H](O)[C@H](O)[C@H]3O)[C@H]2OC(=O)/C=C/c2ccc(O)c(O)c2)[C@H](O)[C@H](O)[C@H]1O -0.894%, CC(C)CN1CCc2nc(-c3ccccc3)c3c(c2C1)COC(C)C3 (configuration not stated) 2% [at 9.22 µM, normalised to 500 nM splice-correcting PNA], CC(C)c1ccc2c([Si](C)(C)C)c3c(nc2c1)-c1cccc(=O)n1C3 0.415%, C[C@H]1O[C@@H](CC(=O)O)Cc2c1c(O)c1c(O)cc(-c3cc(=O)c4c(=O)c5c(c(=O)c=4c3=O)C[C@H](CC(=O)O)O[C@@H]5C)c(O)c1c2O 4.76% [at 9.22 µM, normalised to 500 nM splice-correcting PNA], CCN(CC)CCCCn1c(-c2ccccc2)nc2c(N3CCOCC3)nc(C)nc21 -0.944%, O=C(O)c1ccc(C(=O)O)c2c(C(=O)O)ccc(C(=O)O)c12 -1.01% [at 9.22 µM, normalised to 500 nM splice-correcting PNA], CC(C)(C)[Si](OCC[C@@H]1C[C@@]1(C)[C@@H](NP(=O)(c1ccccc1)c1ccccc1)c1ccccc1)(c1ccccc1)c1ccccc1 -1.23%, Oc1ccc2ccccc2c1C=NCc1c(O)ccc2ccccc12 0.869% [at 9.22 µM, normalised to 500 nM splice-correcting PNA], O=C(O)CC(C(=O)O)C(CC(=O)O)C(=O)O (configuration not stated), C=CCOC(=O)c1ccccc1C(=O)OCC=C 2.26%, CC[N+](C)(CC)CCC[n+]1c(-c2ccccc2)c2cc(N)ccc2c2ccc(N)cc21 -0.429% [at 20.6 µM, normalised to 500 nM splice-correcting PNA], CC(C)[C@@H](OCc1ccccc1)[C@H](C)/C=N\OC[C@@H](C)[C@H](OCc1ccccc1)C(C)C 4.09% [at 9.22 µM, normalised to 500 nM splice-correcting PNA], CC[C@H](c1ccccc1)c1cc(C(C)(C)C)cc(C(C)(C)C)c1O -0.113% [at 9.22 µM, normalised to 500 nM splice-correcting PNA], CC(=O)OCC1OC(C#CCCCc2ccccc2)C=CC1OC(C)=O (configuration not stated) -0.748% [at 9.22 µM, normalised to 500 nM splice-correcting PNA] and 1.62% [at 9.22 µM, normalised to 500 nM splice-correcting PNA], COc1ccccc1-c1cc(NCc2cccs2)ncn1 0.429%, C/C(CCN1CCc2nc(-c3ccccc3)c(-c3ccccc3)cc2C1)=N\O[C@@H](C)c1cn([C@@H]2COC[C@@H]2O)nn1 -1.08% [at 9.22 µM, normalised to 500 nM splice-correcting PNA], O=C(c1cnccn1)N1CCC[C@@]2(CCN(Cc3ccncc3)C2)C1 3.89%, COc1ccccc1CNc1ncnc2ccc(-c3ccc4c(c3)OCO4)cc12 -0.815%, O=C1C(c2[nH]c3ccccc3c2O)=Nc2ccccc21 0.742%, COc1ccc2[nH]cc(CCNc3cc(-c4ccccc4CN(C)C)ncn3)c2c1 -1.5%, Brc1cc(Br)c(Oc2cc(Br)c(Br)cc2Br)cc1Br -0.0225%, CC(=O)N1CCC2(CC1)CCN(c1ccncc1)CC2 -0.407%, CC(=O)/C(C)=N\O 0.887%, COc1cccc([C@H]2Oc3ccc(OC)cc3/C(=N\OCC[C@@H]3C=C[C@H](OC(C)=O)[C@H](COC(C)=O)O3)[C@@H]2O)c1 -1.11% [at 9.22 µM, normalised to 500 nM splice-correcting PNA], Cn1c(=O)n2n(c1=O)[C@H]1[C@H](O)[C@H]3O[C@H]3C(=O)[C@H]1CC2 0.301% [at 9.22 µM, normalised to 500 nM splice-correcting PNA], COc1ccc(NC(=O)N2CC3(CCN(C(=O)c4cccn4C)CC3)C2)cc1 3.19%, CCCCC/C=C/C=C/C=O 1.32%, COC(=O)C1(C)C=CC2(CCCCC2)N1C(C)=O (configuration not stated) -0.264%, O=C(c1cnccn1)N1CCC2(CCN(Cc3cc(C(F)(F)F)cc(C(F)(F)F)c3)CC2)CC1 -0.133%, COc1ccc(CNc2ncncc2-c2ccccc2C)c(OC)c1 -1.22%, COc1ccc(Br)c2c1C[C@H](C(=O)O)CC2 3.18% [at 9.22 µM, normalised to 500 nM splice-correcting PNA]

Potency, active:
Nc1ccc2c3c(cccc13)C(=O)NC2=O 31.6 µM
